# From PubChem BioAssay (NCI)
# “And” between values parts separate entries of the source, which are not always exact repeats. Identical values can stand only once. Compounds without any hit were thinned out: in the full panel of roughly 83,000, 20% have a hit.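 Activity criterion: percent growth below 10, measured after cells in 96-well plates were exposed to a single compound concentration for 48 hours.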 A number with no mark means an inactive call. The source made the active and inactive calls.
# Test system: MDA-MB-468 breast
# Experiment: NCI-60 one-dose screen, 48 h (100 = growth as untreated, 0 = no growth, -100 = all killed)
# Settings: 10 µM unless noted
row,SMILES,growth
1,O=C(Nc1cccc2c1C(=O)c1cccc(NC(=O)c3ccc(C(=O)Nc4cccc5c4C(=O)c4cccc(NC(=O)c6ccccc6)c4C5=O)cc3)c1C2=O)c1ccccc1,91.3%
2,COc1ccc(-c2nnc(COc3ccc(C(=O)/C=C/c4ccco4)cc3)o2)cc1,20.4%
3,O=[P@@]1(c2ccccc2)O[C@H](COCc2ccccc2)[C@@H](OCc2ccccc2)[C@H](OCc2ccccc2)[C@H]1O,21.3%
4,CCCCCc1cc[n+](CC(=O)c2ccc(Cl)cc2)cc1,65.9%
5,O=C(O)/C=C/C=C/c1ccccc1,93.6% and 112%
6,CN1CCN(Cc2ccc(NC(=O)c3cncc(C#Cc4cnc(N)c5cccnc45)c3)cc2C(F)(F)F)CC1,15.8%
7,NS(=O)(=O)c1ccc(-n2cc(CC=O)nn2)cc1,102%
8,OCCSc1ccc(Cl)cc1,106%
9,O=C(Nc1ccc(-n2cc(-c3ccncc3)c(-c3ccc(Cl)c(O)c3)n2)cc1)c1cc(Cl)cc(Cl)c1,57.6%
10,O=S(=O)(O)c1cc(O)c2c(N=Cc3ccccc3O)c(S(=O)(=O)O)ccc2c1,101%
11,COc1cc(/C=C2\C(=O)N(Cc3ccc(Cl)cc3)c3ccccc32)cc(OC)c1OC,-18.3% (active)
12,Cc1ccc(-c2nnc(SCc3ccc(O)c4ncccc34)o2)cc1,14.4%
13,O=C1c2cc3c(cc2-c2c1c1ccc(Cl)cc1c(=O)n2C[C@H](O)[C@@H](O)[C@H](O)CO)OCO3,-63.4% (active)
14,COc1cc(Nc2ncccc2C(=O)NCc2cn(Cc3cccc(Oc4ccccc4)c3)nn2)cc(OC)c1,18.6%
15,COc1ccc2c(C3=C(c4cn(C)c5ccccc45)C(=O)NC3=O)coc2c1,30.5%
16,Cn1c(N2NC(=O)C(N=Nc3ccc(S(N)(=O)=O)cc3)C2=O)nc(-c2ccco2)c(C#N)c1=O (stereo not given),-17.9% (active)
17,Cc1nc(-c2cc3ccccc3c(N3CCN(C)CC3)n2)cs1,87%
18,CC1c2ccccc2-c2ccccc2N1C (stereo not given),103%
19,O=c1cc(-c2ccccc2)[nH]c(=S)[nH]1,115%
20,CCOC(=O)c1ccc2c(c1)ncn2-c1ccc(NC(=O)Nc2cccc(C)c2)cc1,116%

row,SMILES,growth
1,Cc1ccccc1NC1CC(=O)N(c2ccc(Cl)cc2Cl)C1=O (stereo not given),105%
2,Nc1n[nH]c2cccc(C#Cc3cccc(NC(=O)c4cccc(C(F)(F)F)c4)c3)c12,79.3%
3,O=C(CCl)Nc1ccc2c(Nc3cc(O)ccc3Cl)ncnc2c1,-61.7% (active)
4,Oc1ccc2ccccc2c1CN1CCOCC1,123%
5,COc1ncc(-c2ccc3nccc(-c4ccnnc4)c3c2)cc1NS(=O)(=O)c1ccc(F)cc1F,-73% (active)
6,COc1ccccc1/C=C/C1=C(C)CCC(c2ccccc2OC)C1C (stereo not given),29.7%
7,Cc1nc2ccccc2n1-c1ncnc2c1CC(C)c1ccccc1N2C (stereo not given),80.9%
8,CN(C)c1ccc(N=C2C=CC(=O)c3ccccc32)cc1,65.6%
9,O=[N+]([O-])c1cccc(/C=C/c2ccc3ccccc3n2)c1,71.2%
10,COc1ccc(-c2nn(-c3ccccc3)cc2/C=C/C(=O)c2ccc(NC(=O)CCCCCCC(=O)NO)cc2)cc1,92.8%
11,COc1ccc(-c2nc(-c3cn(C)c4ncccc34)cs2)cc1,-6.3% [100 µM] (active)
12,COC(=O)/C=C/c1c(C2(C)NC(=O)c3ccccc3N2)c(=O)oc2ccc(Cl)cc12 (stereo not given),88.7%
13,Fc1ccc(Nc2nc3nonc3nc2Nc2ccc(I)cc2)cc1,-14.7% (active)
14,CCOC(=O)C1=CCC(n2cc(F)c(=O)[nH]c2=O)O1 (stereo not given),134%
15,O=C(/C=C/C12c3ccccc3C(c3ccccc31)C1C(=O)NC(=O)C12)c1ccc(Br)cc1 (stereo not given),42.7%
16,O=C1/C(=C/c2ccc(F)cc2)CN(C(=O)CCN2CCC(=NO)CC2)C/C1=C\c1ccc(F)cc1,-41.6% (active)
17,NC(=O)CSSCC(N)=O,105%
18,NC(=O)C1CC2C=CC1C2 (stereo not given),109%
19,COc1ccc(Cl)cc1NC(=O)c1cc2c([nH]1)-c1nc(NC(=O)C(C)C)sc1CC2,112%
20,CN1CCN(Cc2ccc(NC(=O)c3cncc(C#Cc4cnc5[nH]ncc5c4)c3)cc2C(F)(F)F)CC1,40%
